Results filed as inconclusive are left out. Unmarked numbers belong to inactive results. The source made the active and inactive calls. Unless noted, calls come from the whole dose curve; as a rule, active = well fitted curve in the direction sought with a large enough effect in the repeat runs; inconclusive = weak or mixed curves; inactive = no such curve, though single readings can be large; an effect the other way counts as inactive or inconclusive.

Assay [1] addresses Estrogen receptor (Homo sapiens) (UniProt P03372). Briefly: qHTS assay to identify small molecule antagonists of the estrogen receptor alpha (ER-alpha) signaling pathway (AID 743069; active = well fitted curve in the direction sought with a large enough effect in the signal ratio in the repeat runs, not every such curve was filed as active; the % refers to the signal ratio). A digest of the protocol:
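Estradiol-stimulated ER-alpha-UAS-bla HEK293 cells, 18 hr compound exposure at 37C. LiveBLAzer B/G substrate, 2 hr RT, fluorescence read.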
In general terms: In qHTS, concentration-response curves come from the screen itself.

Assay [2] shares this target. Briefly: qHTS assay to identify small molecule agonists of the estrogen receptor alpha (ER-alpha) signaling pathway (AID 743075; calls by dose curve;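 note: HEK293 GripTite cells with ER-alpha and UAS-driven beta-lactamase reporter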).
For assay [3] the target is unchanged. Put plainly: qHTS assay to identify small molecule agonists of the estrogen receptor alpha (ER-alpha) signaling pathway using the BG1 cell line (AID 743079). Note: nearly all actives have a fitted effect of over 20% in size. Note: potency is the fitted concentration of half-maximal effect.
Assay [4] is described as follows: qHTS assay to identify small molecule antagonists of the estrogen receptor alpha (ER-alpha) signaling pathway using the BG1 cell line (AID 743080; calls by dose curve;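 note: BG1 cells stimulated with 17beta-estradiol alongside compound; series mostly up to about 70 µM; nearly all actives have a fitted effect of over 25% in size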). A digest of the protocol:
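BG1-Luc-4E2 cells (endogenous full-length ER-alpha, stable 4×ERE-luciferase) were starved 5 days in phenol-red-free medium with 10% charcoal-stripped FBS, plated 24 h, then given compound plus 17beta-estradiol for 21.5 h at 37 C; ONE-Glo luminescence read after 30 min.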

Assay [5] is described as follows: qHTS assay to identify small molecule antagonists of the estrogen receptor alpha (ER-alpha) signaling pathway using the BG1 cell line - cell viability counter screen (AID 743081).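 Note: compound given together with 17beta-estradiol as the ER stimulus; series mostly up to about 70 µM; nearly all actives have a fitted effect of over 45% in size.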
Assay [6] has as its target Aromatase (Homo sapiens) (UniProt P11511). Put plainly: qHTS assay to identify aromatase inhibitors (AID 743083). Note: series mostly up to about 70 µM; nearly all actives have a fitted effect of over 55% in size.
Assay [7] can be described thus: qHTS assay to identify aromatase inhibitors - cell viability counter screen (AID 743084).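 Note: cells stimulated with testosterone during compound exposure; nearly all actives have a fitted effect of over 55% in size.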
The nature of assay [8]: qHTS assay to identify small molecule that activate the aryl hydrocarbon receptor (AhR) signaling pathway - cell viability counter screen (AID 743086).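 Note: HepG2 liver cells carrying the AhR DRE luciferase reporter; series mostly up to about 70 µM; nearly all actives have a fitted effect of over 45% in size.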 The method in brief:
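HepG2-AhR-luc (HG2L7.5c1) cells, 4000/well, were preincubated 5 h at 37C, exposed to compound in qHTS format for 24 hr at 37C, then given CellTiter-Fluor for 30 min; viability was read as fluorescence in the reporter wells.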

Assay [9] concerns the target Peroxisome proliferator-activated receptor gamma (Homo sapiens) (UniProt P37231). Put plainly: qHTS assay to identify small molecule agonists of the peroxisome proliferator-activated receptor gamma (PPARg) signaling pathway (AID 743094; active = well fitted activation curve with a large enough effect in the signal ratio in the repeat runs, not every such curve was filed as active; the % refers to the signal ratio). A digest of the protocol: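 Following 5 h plating at 37C, PPARg-bla HEK293H cells receive compound or DMSO for 17 h; fluorescence intensity is recorded after LiveBLAzer B/G loading for 1 h at room temperature.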

A short description of assay [10]: qHTS assay to identify small molecule antagonists of the peroxisome proliferator-activated receptor gamma (PPARg) signaling pathway - cell viability counter screen (AID 743194). Note: nearly all actives have a fitted effect of over 55% in size. A digest of the protocol: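 PPARg-UAS-bla HEK293H cells were plated, rested 5 h at 37 C, then treated with compounds plus rosiglitazone (50 nM final) for 17 h at 37 C; viability was then read by CellTiter-Glo luminescence after 30 min at room temperature.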

Assay [11] in a line: qHTS assay for small molecule agonists of the antioxidant response element (ARE) signaling pathway (AID 743202; active = well fitted activation curve with a large enough effect in the signal ratio in the repeat runs, not every such curve was filed as active; the % refers to the signal ratio; note: potency is the fitted concentration of half-maximal effect). A digest of the protocol: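 Compounds delivered in DMSO to ARE-bla HepG2 cells (2,000 cells/well, pre-incubated 5 h) and left 16 h at 37 C. LiveBLAzer B/G FRET substrate then added for 2 h at RT before fluorescence reading.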
A short description of assay [12]: qHTS assay for small molecule agonists of the antioxidant response element (ARE) signaling pathway - cell viability counter screen (AID 743203; calls by dose curve; note: nearly all actives have a fitted effect of over 55% in size). The method in brief: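 Compounds in DMSO were pinned onto ARE-bla HepG2 cells plated 5 hrs earlier at 2,000 cells/well. Sixteen hours later at 37C/5% CO2, CellTiter-Glo was added and luminescence measured after 30 min at room temperature.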

The nature of assay [13]: qHTS assay for small molecule activators of the heat shock response signaling pathway - cell viability counter screen (AID 743209). Note: nearly all actives have a fitted effect of over 50% in size. A digest of the protocol: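 Counter screen for cytotoxicity in HeLa HSE-bla reporter cells. Treatment was 5 h at 37 C; viability was detected by luminescent ATP assay (CellTiter-Glo) in the same wells as the beta-lactamase read.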
Assay [14] can be described thus: qHTS assay for small molecule activators of the heat shock response signaling pathway (AID 743210; active = well fitted activation curve with a large enough effect in the signal ratio in the repeat runs, with a control signal flat, not every such curve was filed as active; the % refers to the signal ratio;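 note: HeLa cells with beta-lactamase reporter driven by heat shock elements; series mostly up to about 63 µM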). The method in brief:
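Reporter gene assay: HeLa cells stably bearing an HSE-bla construct, compound treatment 5 h at 37 C, LiveBLAzer substrate 2.5 h at RT, fluorescence intensity.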

Assay [15] is described as follows: qHTS assay to identify small molecule agonists of the peroxisome proliferator-activated receptor delta (PPARd) signaling pathway - cell viability counter screen (AID 743211). Note: nearly all actives have a fitted effect of over 55% in size. The method in brief: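 qHTS cell viability: PPARd-bla HEK293H; 17 h cpd, 37C; CellTiter-Glo, luminescence at 30 min RT.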
In assay [16] the target is Peroxisome proliferator-activated receptor gamma (Homo sapiens) (UniProt P37231). Put plainly: qHTS assay to identify small molecule antagonists of the peroxisome proliferator-activated receptor gamma (PPARg) signaling pathway (AID 743191; calls by dose curve; note: series mostly up to about 63 µM; nearly all actives have a fitted effect of over 30% in size). The method in brief:
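GeneBLAzer PPARg UAS-bla HEK293H cells carrying a UAS-driven beta-lactamase reporter were plated at 3000 cells/well, preincubated 5 h at 37C, then given compound for 17 h at 37C; LiveBLAzer B/G FRET substrate was read after 1 h at room temperature.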

The nature of assay [17]: qHTS assay to identify small molecule antagonists of the estrogen receptor alpha (ER-alpha) signaling pathway - cell viability counter screen (AID 743074; calls by dose curve;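 note: HEK293 cells carrying ER-alpha-UAS-bla reporter stimulated with 17beta-estradiol; nearly all actives have a fitted effect of over 45% in size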).
Assay [18] addresses Aryl hydrocarbon receptor (Homo sapiens) (UniProt P35869). Put plainly: qHTS assay to identify small molecule that activate the aryl hydrocarbon receptor (AhR) signaling pathway (AID 743085).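 For activation: HG2L7.5c1 human HepG2 liver cells with stably integrated DRE-driven firefly reporter; series mostly up to about 70 µM.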 Note: nearly all actives have a fitted effect of over 15% in size. Note: potency is the fitted concentration of half-maximal effect. The method in brief: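 AhR agonist activity is inferred from enhanced light output of a DRE-controlled firefly luciferase reporter in HepG2 cells, measured with ONE-Glo following 24 h treatment at 37C.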

Assay [19] has as its system thyroid hormone receptor (rat, GH3 cells). Briefly: qHTS assay to identify small molecule agonists of the thyroid receptor (TR) signaling pathway (AID 743066; calls by dose curve).

Sequence of Aryl hydrocarbon receptor (Homo sapiens) (P35869 whole entry, looked up): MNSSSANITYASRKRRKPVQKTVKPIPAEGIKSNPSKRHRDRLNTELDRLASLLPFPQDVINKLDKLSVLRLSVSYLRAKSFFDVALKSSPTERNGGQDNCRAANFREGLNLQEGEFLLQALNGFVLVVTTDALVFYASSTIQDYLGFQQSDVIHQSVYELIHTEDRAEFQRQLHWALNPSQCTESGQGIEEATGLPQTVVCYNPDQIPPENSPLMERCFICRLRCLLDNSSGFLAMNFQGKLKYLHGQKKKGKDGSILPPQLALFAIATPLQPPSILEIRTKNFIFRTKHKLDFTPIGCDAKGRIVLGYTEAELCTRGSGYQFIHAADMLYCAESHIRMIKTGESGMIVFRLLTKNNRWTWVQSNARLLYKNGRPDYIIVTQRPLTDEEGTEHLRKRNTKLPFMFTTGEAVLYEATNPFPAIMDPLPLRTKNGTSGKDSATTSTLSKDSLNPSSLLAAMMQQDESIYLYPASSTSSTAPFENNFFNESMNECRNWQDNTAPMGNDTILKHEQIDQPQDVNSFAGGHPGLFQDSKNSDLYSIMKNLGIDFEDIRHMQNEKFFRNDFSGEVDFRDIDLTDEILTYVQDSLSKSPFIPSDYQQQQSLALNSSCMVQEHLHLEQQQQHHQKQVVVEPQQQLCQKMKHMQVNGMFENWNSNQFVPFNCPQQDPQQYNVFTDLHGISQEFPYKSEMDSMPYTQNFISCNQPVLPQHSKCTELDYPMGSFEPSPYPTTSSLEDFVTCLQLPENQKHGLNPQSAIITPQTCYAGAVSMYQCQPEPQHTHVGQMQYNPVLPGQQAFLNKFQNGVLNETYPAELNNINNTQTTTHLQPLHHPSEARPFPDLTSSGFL
Sequence of Estrogen receptor (Homo sapiens) (P03372 whole entry, looked up): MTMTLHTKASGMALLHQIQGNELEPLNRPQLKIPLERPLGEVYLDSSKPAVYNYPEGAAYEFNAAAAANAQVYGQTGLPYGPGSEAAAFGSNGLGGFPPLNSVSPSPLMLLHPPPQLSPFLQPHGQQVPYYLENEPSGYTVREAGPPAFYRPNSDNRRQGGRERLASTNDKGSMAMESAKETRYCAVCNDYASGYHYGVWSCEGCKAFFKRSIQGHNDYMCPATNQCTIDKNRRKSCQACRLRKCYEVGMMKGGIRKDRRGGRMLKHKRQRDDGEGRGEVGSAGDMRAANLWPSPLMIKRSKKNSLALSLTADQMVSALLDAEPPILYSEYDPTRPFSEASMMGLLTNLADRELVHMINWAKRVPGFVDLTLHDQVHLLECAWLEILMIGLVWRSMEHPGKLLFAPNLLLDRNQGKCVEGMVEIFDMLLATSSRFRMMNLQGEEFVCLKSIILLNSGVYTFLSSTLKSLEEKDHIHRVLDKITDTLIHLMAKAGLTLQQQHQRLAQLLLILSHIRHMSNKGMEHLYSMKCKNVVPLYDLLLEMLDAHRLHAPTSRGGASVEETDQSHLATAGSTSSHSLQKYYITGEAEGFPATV
Sequence of Peroxisome proliferator-activated receptor gamma (Homo sapiens) (P37231 whole entry, looked up): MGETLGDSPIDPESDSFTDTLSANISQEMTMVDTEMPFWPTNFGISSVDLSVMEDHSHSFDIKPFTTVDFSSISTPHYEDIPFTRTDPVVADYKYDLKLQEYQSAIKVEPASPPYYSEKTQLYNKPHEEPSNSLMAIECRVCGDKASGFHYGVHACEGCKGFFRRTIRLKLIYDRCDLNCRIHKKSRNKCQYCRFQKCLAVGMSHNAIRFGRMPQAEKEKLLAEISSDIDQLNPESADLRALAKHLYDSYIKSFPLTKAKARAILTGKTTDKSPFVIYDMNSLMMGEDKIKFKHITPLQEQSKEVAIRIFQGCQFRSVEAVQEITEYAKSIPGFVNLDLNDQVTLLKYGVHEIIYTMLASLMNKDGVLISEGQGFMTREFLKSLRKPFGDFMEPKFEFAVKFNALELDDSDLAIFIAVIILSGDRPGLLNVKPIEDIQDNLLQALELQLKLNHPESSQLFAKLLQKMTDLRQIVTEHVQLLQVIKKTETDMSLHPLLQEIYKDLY
Sequence of Aromatase (Homo sapiens) (P11511 whole entry, looked up): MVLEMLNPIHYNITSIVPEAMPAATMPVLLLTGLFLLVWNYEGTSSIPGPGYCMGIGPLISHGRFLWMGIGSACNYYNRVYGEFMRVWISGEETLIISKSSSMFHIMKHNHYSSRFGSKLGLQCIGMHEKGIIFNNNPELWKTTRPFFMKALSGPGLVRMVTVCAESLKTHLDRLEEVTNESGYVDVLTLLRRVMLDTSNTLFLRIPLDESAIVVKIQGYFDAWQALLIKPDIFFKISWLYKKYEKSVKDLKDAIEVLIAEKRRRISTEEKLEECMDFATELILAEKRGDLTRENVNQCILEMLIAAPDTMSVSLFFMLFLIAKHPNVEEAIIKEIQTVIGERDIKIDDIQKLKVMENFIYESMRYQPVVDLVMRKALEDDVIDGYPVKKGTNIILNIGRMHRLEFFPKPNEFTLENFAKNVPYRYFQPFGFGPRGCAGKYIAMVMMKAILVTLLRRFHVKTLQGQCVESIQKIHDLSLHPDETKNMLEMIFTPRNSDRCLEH

Take `CCCc1c2oc(C(=O)O)cc(=O)c2cc2c(=O)cc(C(=O)O)n(CC)c12`: the Potency entry in [1], in assay [3], in [5], in assay [6], in assay [7] and in assay [9] was “inactive” throughout. Also, the Potency entry in assay [10], in assay [11], in assay [12], in assay [14] and in assay [15] was “inactive” in each case. Further, the call in assay [2], in assay [4], in assay [8] and in assay [13] was inactive.

For `CCCS(=O)c1ccc2nc(NC(=O)OC)[nH]c2c1` (configuration not stated), the Potency result in assay [10], in assay [12], in assay [14] and in assay [15] was “inactive” throughout. Moreover, the call in assay [13] was inactive.

Consider `O=Cc1ccc(O)c(O)c1O`, for which the Potency result in [16], in assay [10] and in [12] was “inactive” in each case. The Potency in [11] is 23700 nM (active).

As to `NCCC(O)(P(=O)(O)O)P(=O)(O)O`, the Potency result in [17], in [5], in assay [6], in assay [7], in [18] and in assay [9] was “inactive” throughout. The Potency result in [10], in [11], in assay [12], in [14] and in [15] was “inactive” throughout. Also, the compound was classed as inactive in assay [8] and in assay [13].

In the case of `N#CSCC(=O)O`, the Potency entry in assay [10], in [11], in [12] and in assay [15] was “inactive” each time. Besides, in [13], the compound was called inactive.

On to `CC(C)C[C@H](NC(=O)OCC1c2ccccc2-c2ccccc21)C(=O)O`, for which the compound was classed as inactive in assay [19], in assay [8] and in assay [13]. Further, the Potency entry in assay [17], in assay [5], in [6], in [7], in [10] and in assay [11] was “inactive” in each case. Besides, the Potency result in assay [12], in assay [14] and in assay [15] was “inactive” in each case.

In the case of `CCCCc1ccc2nc(NC(=O)OC)[nH]c2c1`, the Potency entry in assay [1], in [5], in assay [6], in assay [7], in [9] and in [16] was “inactive” each time. The Potency entry in assay [10] and in assay [12] was “inactive” each time. For the same compound, the values for the Potency in assay [3] and in [18] were 2270 nM (active) and 1010 nM (active), respectively. Further, the outcome in [8] and in assay [13] was inactive.

`O=C(O)CN(CCN(CC(=O)O)CC(=O)O)CCN(CC(=O)O)CC(=O)O`: the compound was classed as inactive in [19], in [8] and in assay [13]. The Potency entry in [17], in assay [5], in [6], in assay [7], in assay [16] and in assay [10] was “inactive” each time. Further, the Potency result in assay [12], in [14] and in assay [15] was “inactive” each time.

For `CCCCCCC`, the Potency result in assay [1], in assay [17], in [3], in assay [5], in [6] and in assay [7] was “inactive” in each case. The Potency result in [18], in assay [9], in [10], in [11], in assay [12] and in assay [15] was “inactive” throughout. Moreover, the compound was called inactive in assay [2], in assay [4], in assay [8] and in assay [13].

Turning to `CCOC(=O)c1cc(=O)c2c(OCC(COc3cccc4oc(C(=O)OCC)cc(=O)c34)OC(=O)[C@@H](N)CCCCN)cccc2o1`, the Potency entry in assay [16], in assay [10], in assay [11], in assay [12], in assay [14] and in assay [15] was “inactive” each time. In addition, in assay [13], the outcome was inactive.

As for `CCCCCCn1c(=O)c2c(ncn2C)n(C)c1=O`, the Potency entry in [10], in [11], in [12], in assay [14] and in assay [15] was “inactive” throughout. The compound was classed as inactive in assay [13].

The values above are taken from PubChem BioAssay (Tox21).
